Source: PubChem BioAssay (NCATS)
Values joined by “and” are separate entries in the source; they are usually repeats but may differ in a detail not shown here. Equal entries are not always repeated. Inconclusive results are not listed. Where a call stands in place of a potency, no number is given. Active and inactive are the calls of the source. Unless noted, the call rests on the fitted dose curve; in most records, active means well fitted curve in the direction sought with a large enough effect; inconclusive means small, poorly fitted or top-dose-only effect, or another doubt; inactive means no such curve, though single readings can be large; an effect the other way counts as inactive or inconclusive.

Columns and labels:
[1] = target: Calcium and integrin-binding protein 1 (Homo sapiens) (UniProt Q99828); assay: Primary qHTS for Identification of Calcium Integrin Binding Protein 1 (CIB1) Competitor (AID 1508620);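 further: GST tagged CIB1 binding a fluorescein labelled alphaIIb integrin peptide tracer; top concentration of the series differs between compounds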
Sequence of Calcium and integrin-binding protein 1 (Homo sapiens) (Q99828 whole entry, looked up): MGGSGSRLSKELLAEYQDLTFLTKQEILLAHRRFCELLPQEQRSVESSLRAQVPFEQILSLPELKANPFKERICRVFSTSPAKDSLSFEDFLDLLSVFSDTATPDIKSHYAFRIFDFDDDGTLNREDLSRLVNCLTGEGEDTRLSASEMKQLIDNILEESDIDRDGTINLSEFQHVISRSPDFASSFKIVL
Procedure, shortened: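 Fluorescence polarization competition: GST-tagged CIB1 (1 uM final) preincubated with compound 15 min at room temperature, then FITC-labelled alphaIIb peptide (100 nM final) added. After 15 min at room temperature, polarization read at Ex 480/Em 540.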

[2] = target: Cytochrome P450 2D6 (Homo sapiens) (UniProt P10635); assay: Cytochrome P450 family 2 subfamily D member 6 (CYP2D6) small molecule antagonists: luciferase biochemical (cell-free) qHTS assay (AID 1645840; active means well fitted curve in the direction sought with a large enough effect in the repeat runs; an effect the other way counts as inactive or inconclusive; further: nearly all actives have a fitted effect of over 55% in size; further: potency means the concentration at half of the fitted maximal effect)
Sequence of Cytochrome P450 2D6 (Homo sapiens) (P10635 whole entry, looked up): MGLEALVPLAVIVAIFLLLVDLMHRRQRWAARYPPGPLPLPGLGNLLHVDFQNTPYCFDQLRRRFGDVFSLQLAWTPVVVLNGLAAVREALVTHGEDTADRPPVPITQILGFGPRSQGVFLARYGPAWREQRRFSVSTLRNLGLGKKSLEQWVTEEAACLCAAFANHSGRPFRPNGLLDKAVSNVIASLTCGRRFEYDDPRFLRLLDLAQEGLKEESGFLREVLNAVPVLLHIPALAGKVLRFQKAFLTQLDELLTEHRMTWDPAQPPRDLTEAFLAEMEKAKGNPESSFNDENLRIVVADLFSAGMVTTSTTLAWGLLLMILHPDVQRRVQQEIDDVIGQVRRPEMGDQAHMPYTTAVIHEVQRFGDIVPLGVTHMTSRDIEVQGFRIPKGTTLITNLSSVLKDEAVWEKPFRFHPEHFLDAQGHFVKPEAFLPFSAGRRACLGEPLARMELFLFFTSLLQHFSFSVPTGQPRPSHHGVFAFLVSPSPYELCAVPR
Procedure, shortened: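 P450-Glo CYP2D6 system: proluciferin substrate converted by enzyme to luciferin, read by luminescence proportional to activity. Enzyme-substrate mix with compound 10 min at room temperature, then NADPH regeneration 1 h before detection reagent.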

[3] = target: Cytochrome P450 2C9 (Homo sapiens) (UniProt P11712); assay: Cytochrome P450 family 2 subfamily C member 9 (CYP2C9) small molecule antagonists: luciferase biochemical (cell-free) qHTS assay (AID 1645842; active means well fitted curve in the direction sought with a large enough effect in the repeat runs; an effect the other way counts as inactive or inconclusive; further: nearly all actives have a fitted effect of over 55% in size; further: potency means the concentration at half of the fitted maximal effect)
Sequence of Cytochrome P450 2C9 (Homo sapiens) (P11712 whole entry, looked up): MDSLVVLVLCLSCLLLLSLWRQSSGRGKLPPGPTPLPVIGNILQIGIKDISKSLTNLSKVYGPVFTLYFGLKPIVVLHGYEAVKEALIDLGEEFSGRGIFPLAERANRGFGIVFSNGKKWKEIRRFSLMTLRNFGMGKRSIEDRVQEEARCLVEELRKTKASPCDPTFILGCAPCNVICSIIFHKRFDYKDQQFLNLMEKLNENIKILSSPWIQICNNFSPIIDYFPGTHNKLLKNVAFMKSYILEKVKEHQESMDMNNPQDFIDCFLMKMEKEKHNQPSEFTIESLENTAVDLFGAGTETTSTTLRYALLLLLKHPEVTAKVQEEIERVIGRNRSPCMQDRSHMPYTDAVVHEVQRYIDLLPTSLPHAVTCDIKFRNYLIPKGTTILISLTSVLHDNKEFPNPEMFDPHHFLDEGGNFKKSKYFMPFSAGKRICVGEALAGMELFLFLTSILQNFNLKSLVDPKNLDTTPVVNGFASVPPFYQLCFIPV
Procedure, shortened: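 P450-Glo CYP2C9 system: proluciferin substrate with enzyme in mix containing 0.4% BSA, 10 min at room temperature, then NADPH regeneration solution added and incubated 1 h at 37C. Detection reagent stopped reaction; luminescence read after 20 min as RLU.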

[4] = Primary qHTS for inhibitors of nuclear receptor binding SET domain protein 2 (NSD2) in an isogenic RCH-ACV NSD2 p.E1099K mutant (9B) (AID 1645876); further: nearly all actives have a fitted effect of over 70% in size; further: potency means the concentration at half of the fitted maximal effect
[5] = Primary qHTS for inhibitors of nuclear receptor binding SET domain protein 2 (NSD2) in an RCH-ACV wild type WT cells (2C) (AID 1645877); further: nearly all actives have a fitted effect of over 70% in size; further: potency means the concentration at half of the fitted maximal effect

Compound	Potency [1]	Potency [2]	Potency [3]	Potency [4]	Potency [5]
COc1cccc(C(=O)N2CCN(C(=O)COc3cccc(C)c3)CC2)c1OC	inactive	inactive	21.3 µM (active)	inactive	inactive
CC(C)S(=O)(=O)N[C@H]1CCOC[C@@H]1c1ccc(-c2ccc(C#N)s2)cc1	inactive	10.7 µM (active)	0.213 µM (active)	inactive	inactive
COc1ccc(-c2ccc(-c3cn(C(=O)N4CCCCC4c4ccccc4)nn3)cc2)cc1 (stereo not given)	inactive	inactive	2.13 µM (active)	inactive	inactive
Cc1ccc(C)c(OCCn2cc(C(=O)O)c3ccccc32)c1	inactive	inactive	13.5 µM (active)	inactive	inactive
c1ccc(-c2ncc(CN3CCN(c4ncccn4)CC3)[nH]2)cc1	inactive	0.952 µM (active)	2.13 µM (active)	inactive	inactive
CCOc1cc(CC(=O)NC(CC(C)C)c2ccccc2N2CCCCC2)ccc1C(=O)O (stereo not given)	inactive	inactive	inactive	inactive	inactive
CC1COC(Nc2ccc3ncnc(Nc4ccc(OCc5nccs5)c(Cl)c4)c3c2)=N1 (stereo not given)	inactive	10.7 µM (active)	10.7 µM (active)	16.3 µM (active)	12.9 µM (active)
O=C(NCc1ccccn1)Nc1nnc(-c2ccco2)o1	inactive	inactive	inactive	inactive	inactive
O=C(/C=C/c1cccc(S(=O)(=O)Nc2ccccc2)c1)NO	inactive	21.3 µM (active)	10.7 µM (active)	356 nM (active) and 296 nM (active)	252 nM (active) and 332 nM (active)
CC(NC(=O)C(O)C(C)C)C(=O)NC1C(=O)N(C)CCc2ccccc21 (stereo not given)	inactive	inactive	inactive	inactive	inactive
Cc1oc2ccccc2c1CNC(=O)NCc1cccs1	inactive	1.9 µM (active)	inactive	inactive	inactive
COc1ccc2[nH]c3c(-c4cccc5ccccc45)nccc3c2c1	inactive	0.0151 µM (active)	1.51 µM (active)	0.916 µM (active)	0.578 µM (active)
CNCc1ccc(-c2cc(-c3nc(-c4ccc(S(=O)(=O)C(C)C)cc4)cnc3N)on2)cc1	inactive	inactive	2.13 µM (active)	183 nM (active) and 83.3 nM (active)	183 nM (active) and 93.4 nM (active)
CNC(=O)c1ccccc1Nc1nc(Nc2ccc3c(c2OC)CCCC(N2CCN(CCO)CC2)C3)ncc1Cl (stereo not given)	inactive	15.1 µM (active)	inactive	6.49 µM (active)	7.28 µM (active)
Cc1ccc(C(=O)N(CCCN)C(c2oc3cc(Cl)ccc3c(=O)c2Cc2ccccc2)C(C)C)cc1 (stereo not given)	inactive	10.7 µM (active)	10.7 µM (active)	inactive	inactive
CCO[C@@H]1OC(=O)C[C@@H]1NC(=O)[C@@H]1CCCN1C(=O)[C@@H](NC(=O)c1ccc(N)c(Cl)c1)C(C)(C)C	inactive	inactive	inactive	inactive	inactive
c1ccc(N2CCN(CCc3nn[nH]n3)CC2)cc1	inactive	inactive	9.52 µM (active)	inactive	inactive
CS(=O)(=O)N(CC(=O)NCC1CC1)c1cc(C(F)(F)F)ccc1Cl	inactive	inactive	3.38 µM (active)	inactive	inactive
Cn1cc(S(=O)(=O)c2ccc(Cl)cc2)c2cccc(N3CCNCC3)c21	inactive	13.5 µM (active)	8.49 µM (active)	18.3 µM (active)	11.5 µM (active)
O=C(Nc1ccc(S(=O)(=O)Nc2nccs2)cc1)C(c1ccccc1)c1ccccc1	inactive	19 µM (active)	0.674 µM (active)	inactive	inactive
Cc1ccccc1-n1c([C@H](C)Nc2nc(N)nc3nc[nH]c23)nc2cccc(C)c2c1=O	inactive	16.9 µM (active)	1.34 µM (active)	0.0649 µM (active)	0.411 µM (active)
O=C(CCc1nnc2n(Cc3ccc(Cl)cc3)c(=O)c3ccccc3n12)NCCC1=CCCCC1	inactive	7.56 µM (active)	4.77 µM (active)	inactive	inactive
COc1ccc(CCO[C@@H]2CCCC[C@H]2N2CC[C@@H](O)C2)cc1OC	inactive	10.7 µM (active)	inactive	inactive	inactive
O=C(Cc1ccc(-c2ccccc2)cc1)NC1CCC1	inactive	inactive	6.74 µM (active)	inactive	inactive
